According to PubChem BioAssay (Tox21):
Inconclusive results are not listed. Active and inactive are the calls of the source. Unless noted, calls come from the whole dose curve; as a rule, active = well fitted curve in the direction sought with a large enough effect in the repeat runs; inconclusive = weak or mixed curves; inactive = no such curve, though single readings can be large; an effect the other way counts as inactive or inconclusive.

Experiments:
[1] = qHTS assay to identify small molecule agonists of the vitamin D receptor (VDR) signaling pathway - cell viability counter screen (AID 743224); note: series mostly up to about 63 µM; % is set by controls: 0 for no effect and ±100 for the full control effect; nearly all actives have a fitted effect of over 50% in size
Method in brief: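 VDR-bla cells were preincubated 4 h at 37C/5% CO2, then exposed to compounds for 16 h. After the 2 h room-temperature bla FRET read, CellTiter-Glo was added to the same wells and luminescence read after 30 min.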

[2] = qHTS assay to identify small molecule antagonists of the vitamin D receptor (VDR) signaling pathway - cell viability counter screen (AID 743225); note: % is set by controls: 0 for no effect and ±100 for the full control effect; nearly all actives have a fitted effect of over 50% in size
Method in brief: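 Viability counter screen run in the same wells as the beta-lactamase reporter assay: HEK 293T VDR-UAS-bla cells, 16 h compound exposure at 37C with 3 nM (final) 1-alpha,25-dihydroxyvitamin D3. CellTiter-Glo luminescence, 30 min, room temperature.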

[3] = qHTS assay to identify small molecule agonists of the NFkB signaling pathway (AID 1159509; active = well fitted curve in the direction sought with a large enough effect in the signal ratio in the repeat runs, not every such curve was filed as active; the % refers to the signal ratio; note: series mostly up to about 61 µM; % is set by controls: 0 for no effect and ±100 for the full control effect)
Method in brief: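 ME-180 NFkB-bla, 2,000 cells/well, overnight plating; cpd pinned in DMSO, 5 h 37 C; B/G FRET substrate 1.5 h RT; ex 405, em 460/530 nm.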

[4] = qHTS assay to identify small molecule agonists of the NFkB signaling pathway - cell viability counter screen (AID 1159515; calls by dose curve; note: series mostly up to about 61 µM; % is set by controls: 0 for no effect and ±100 for the full control effect; nearly all actives have a fitted effect of over 55% in size)
Method in brief: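 NFkB-bla ME-180 cells, 2,000/well, were plated overnight at 37 C, 5% CO2, then exposed to compounds in DMSO for 5 hr. After the bla FRET read, CellTiter-Glo was added to the same wells; luminescence was read after 30 min at room temperature.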

[5] = qHTS assay to identify small molecule agonists of the endoplasmic reticulum stress response signaling pathway - cell viability counter screen (AID 1159517; calls by dose curve; note: series mostly up to about 61 µM; % is set by controls: 0 for no effect and ±100 for the full control effect; nearly all actives have a fitted effect of over 50% in size)
Method in brief: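 ESRE-bla HeLa cells, 1,500 per well, seeded overnight then treated with compounds for 5 hr at 37 C. After the beta-lactamase read, viability in the same wells is measured by CellTiter-Glo luminescence after 30 min at room temperature.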

[6] = qHTS assay to identify small molecule antagonists of the retinoid-related orphan receptor gamma (ROR-gamma) signaling pathway - cell viability counter screen (AID 1159520); note: % is set by controls: 0 for no effect and ±100 for the full control effect; nearly all actives have a fitted effect of over 50% in size
Method in brief: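 Tet-on ROR gamma CHO cells were given compounds for 2 hr, then doxycycline hyclate at 1 uM final, and incubated 16 hr at 37 C. Viability was measured as ATP content by CellTiter-Glo luminescence.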

[7] = molecular target: Nuclear receptor ROR-gamma (Homo sapiens) (UniProt P51449); assay: qHTS assay to identify small molecule antagonists of the retinoid-related orphan receptor gamma (ROR-gamma) signaling pathway (AID 1159521)
Method in brief: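 Luminescence readout (ONE-Glo, 30 min RT) after 16 h doxycycline induction; loss of signal scored as antagonism. CHO cells with TET-inducible RORγ and RORE-LUC reporter; compounds added 2 h before 1 uM final doxycycline.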

[8] = qHTS assay to identify small molecule agonists of the AP-1 signaling pathway - cell viability counter screen (AID 1159525; calls by dose curve; note: nearly all actives have a fitted effect of over 55% in size)
Method in brief: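 AP-1-bla ME-180 cells in Opti-MEM with 0.5% dialyzed FBS, compound exposure 5 h at 37 C in 15-point titration. Viability read in the same wells as ATP content by CellTiter-Glo luminescence, normalised to tetra-n-octylammonium bromide and DMSO controls.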

[9] = qHTS assay to identify small molecule agonists of the AP-1 signaling pathway (AID 1159526; calls by dose curve; note: % is set by controls: 0 for no effect and ±100 for the full control effect)
[10] = qHTS assay to identify small molecule agonists of the RXR signaling pathway - cell viability counter screen (AID 1159529)
Method in brief: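 Luminescence from CellTiter-Glo (30 min, RT) measured viability in the same wells as the beta-lactamase reporter readout. Cells: GeneBLAzer RXR-alpha HEK 293T, 2% charcoal-stripped FBS. Compound exposure 16 hr, 37 C.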

[11] = molecular target: Retinoic acid receptor RXR-alpha (Homo sapiens) (UniProt P19793); assay: qHTS assay to identify small molecule agonists of the RXR signaling pathway (AID 1159527; calls by dose curve; note: % is set by controls: 0 for no effect and ±100 for the full control effect; nearly all actives have a fitted effect of over 35% in size)
Retinoic acid receptor RXR-alpha (Homo sapiens), sequence (P19793 whole entry, looked up): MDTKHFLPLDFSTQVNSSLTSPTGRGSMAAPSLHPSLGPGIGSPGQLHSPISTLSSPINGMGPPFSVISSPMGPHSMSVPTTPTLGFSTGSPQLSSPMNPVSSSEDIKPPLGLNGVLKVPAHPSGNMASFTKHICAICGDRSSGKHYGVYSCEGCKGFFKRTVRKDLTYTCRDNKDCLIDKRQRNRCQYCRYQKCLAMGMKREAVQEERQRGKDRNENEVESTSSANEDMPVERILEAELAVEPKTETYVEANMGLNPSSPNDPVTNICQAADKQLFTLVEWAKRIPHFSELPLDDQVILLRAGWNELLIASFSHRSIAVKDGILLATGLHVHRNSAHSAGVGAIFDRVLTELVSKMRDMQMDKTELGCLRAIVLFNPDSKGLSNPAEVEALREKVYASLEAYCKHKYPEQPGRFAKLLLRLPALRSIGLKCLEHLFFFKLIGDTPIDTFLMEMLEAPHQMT
Method in brief: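 Agonist mode; 9-cis retinoic acid positive control. HEK 293T UAS-bla reporter cells, 2% charcoal-stripped FBS, 16 hr compound exposure at 37 C/5% CO2. LiveBLAzer B/G FRET substrate 2 hr RT; ex 405, em 460/530 nm.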

[12] = qHTS assay to identify small molecule antagonists of the retinoid acid receptor (RAR) signaling pathway - cell viability counter screen (AID 1159551); note: % is set by controls: 0 for no effect and ±100 for the full control effect; nearly all actives have a fitted effect of over 35% in size
Method in brief: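 C3RL4 cells were seeded overnight at 37 C, then treated with compounds plus 1 uM (final) retinol for 6 h at 37 C. Viability was read as ATP by CellTiter-Glo luminescence after 30 min at room temperature.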

[13] = qHTS assay to identify small molecule antagonists of the retinoic acid receptor (RAR) signaling pathway (AID 1159552)
Method in brief: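 Luminescence from a RARE luciferase reporter in C3RL4 cells served as read-out. Cells received compounds together with 1 uM final retinol and incubated 6 hr at 37 C before detection reagent was added for 30 min at room temperature.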

[14] = qHTS assay to identify small molecule agonists of the endoplasmic reticulum stress response signaling pathway (AID 1159516; active = well fitted activation curve with a large enough effect in the signal ratio in the repeat runs, not every such curve was filed as active; the % refers to the signal ratio; note: % is set by controls: 0 for no effect and ±100 for the full control effect)
Method in brief: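 CellSensor ESRE-bla HeLa cells, carrying a beta-lactamase reporter driven by the ER stress response element, were plated overnight and exposed to compounds for 5 hr at 37 C. Reporter activity was read as FRET substrate fluorescence after 2 hr at room temperature.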

[15] = qHTS assay to identify small molecule agonists of the retinoic acid receptor (RAR) signaling pathway (AID 1159553); note: % is set by controls: 0 for no effect and ±100 for the full control effect
Method in brief: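 C3RL4 cells carrying a RARE luciferase reporter were plated overnight at 37 C, then exposed to compounds in DMSO for 6 hr at 37 C and 5% CO2. Luminescence was read 30 min after luciferase reagent addition at room temperature.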

[16] = qHTS assay to identify small molecule antagonists of the estrogen related receptor (ERR) signaling pathway - cell viability counter screen (AID 1224818)
Method in brief: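 ERR reporter cells plated 6 h at 37 C/5% CO2, then compounds in DMSO pin-transferred and incubated 17.5 h at 37 C. Viability read as CellTiter-Fluor fluorescence after 30 min at 37 C.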

[17] = qHTS assay to identify small molecule antagonists of the estrogen related receptor signaling pathway with the pleiotropic PPARgamma coactivator (PGC) cell viability counter screen (AID 1224822)
Method in brief: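 PGC/ERR cells were seeded at 2,000 cells/well, rested 6 h at 37 C/5% CO2, then given compounds in DMSO by pin tool and incubated 17.5 h at 37 C. Viability came from CellTiter-Fluor fluorescence after 30 min.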

O=C(O)CCCc1c[nH]c2ccccc12
inactive: Potency [1] | Potency [2] | outcome [3] | Potency [4] | Potency [5] | Potency [6] | Potency [7] | Potency [8] | outcome [9] | Potency [10]

Cc1ccc2nc(N)[nH]c(=O)c2c1Sc1ccncc1
inactive: Potency [1] | Potency [2] | outcome [3] | Potency [4] | Potency [5] | Potency [6] | Potency [7] | Potency [8] | outcome [9] | Potency [11] | Potency [10] | Potency [12]

Cc1oc(=O)oc1COC(=O)[C@@H]1N2C(=O)[C@@H](NC(=O)[C@H](N)c3ccccc3)[C@H]2SC1(C)C
inactive: Potency [1] | Potency [2] | outcome [3] | Potency [4] | Potency [5] | Potency [6] | Potency [7] | Potency [8] | outcome [9] | Potency [11] | Potency [10] | Potency [12]

CCCCCCCCCCCCCCCCCC(=O)OCC(CC)CCCC (stereo not drawn)
inactive: Potency [2] | outcome [3] | Potency [4] | Potency [5] | Potency [6] | Potency [7] | Potency [8] | outcome [9] | Potency [11] | Potency [10] | Potency [13]

CC1=CC[C@@H]2C[C@H]1C2(C)C
inactive: activity change, negative = cytotoxicity [1] 3.15% [at 13.2 µM] | viability change, negative = cytotoxic [2] -2.02% [at 15.1 µM] | activation [3] -0.527% [at 15.1 µM] | activity, negative = cytotoxic [4] 15.3% [at 15.1 µM] | activity change, negative = cytotoxicity [5] 30.1% [at 15.1 µM] | activity, negative = cytotoxicity [6] 2.52% [at 19 µM] | activity change, negative = inhibition [7] -7.14% [at 19 µM] | viability change, negative = cytotoxic [8] 0.876% [at 15.8 µM] | activation [9] 4.37% [at 15.8 µM] | activity change, negative = cytotoxicity [10] -11.8% [at 15.8 µM] | activity change, negative = cytotoxicity [12] -0.147% [at 19 µM] | activity, negative = inhibition [13] 70.7% [at 19 µM]

SCCc1cnccn1
inactive: Potency [1] | Potency [2] | outcome [3] | Potency [4] | Potency [5] | Potency [6] | Potency [7] | Potency [8] | outcome [9] | Potency [11] | Potency [12]

Nc1ccc(S(=O)(=O)NCc2ccccc2)cc1
inactive: Potency [1] | Potency [4] | Potency [14] | Potency [6] | Potency [7] | Potency [8] | outcome [9] | Potency [11] | Potency [10] | Potency [12] | Potency [13] | Potency [15]

O=C(O)/C=C/c1ccc(O)c(O)c1
inactive: Potency [2] | outcome [3] | Potency [4] | Potency [5] | Potency [6] | Potency [7] | Potency [8] | outcome [9] | Potency [10] | Potency [12] | Potency [13] | Potency [15] | outcome [16] | outcome [17]

O=C(O)CNC(=O)c1ccccc1I
inactive: Potency [1] | Potency [2] | outcome [3] | Potency [4] | Potency [5] | Potency [6] | Potency [7] | Potency [8] | outcome [9] | Potency [11] | Potency [10]

COc1cc(NC(C)CCCN)c2ncccc2c1 (stereo not drawn)
inactive: Potency [2] | outcome [3] | Potency [4] | Potency [5] | Potency [6] | Potency [7] | Potency [8] | outcome [9] | Potency [10] | Potency [12] | Potency [15]

C=CCOC(=O)COCCC(C)C
inactive: Potency [1] | Potency [2] | Potency [4] | Potency [14] | Potency [6] | Potency [7] | Potency [8] | outcome [9] | Potency [11] | Potency [10] | Potency [12] | Potency [13]
